Screening data from PubChem BioAssay.
The entries come from a sample that favours hits as a whole.
Cruzain inh noDet: cruzain (T. cruzi) inhibition without detergent | P25779 | purified cruzain, Z-FR-AMC fluorescence, no detergent | Potency, µM, inactives show max response, negative = inhibition, most hits filed as inhibitors | hit rate 2.3% among 200,000 | AID 1476;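 note: plate controls were enzyme without inhibitor for no effect and buffer without enzyme for full effect; nearly all actives have a fitted effect of over 40% in size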
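Purified cruzain at 1.5 nM, pre-incubated 15 min with compound at room temperature in 100 mM sodium acetate pH 5.5, 5 mM DTT, 0.00005% Triton X-100. Reaction started with 2 uM Z-FR-AMC; AMC fluorescence increase over 60 s gives rate.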
Giardia FBPA inh-1: inhibitors of Giardia lamblia fructose-1,6-bisphosphate aldolase. A8B2U2. purified Giardia FBPA. Potency, µM (doses to about 59.6 µM), without a hit: top-dose activity, negative = inhibition, actives largely listed as inhibitors. hit rate 0.71% among 290,000; note: nearly all actives have a fitted effect of over 55% in size
Target sequence (A8B2U2 whole entry, looked up): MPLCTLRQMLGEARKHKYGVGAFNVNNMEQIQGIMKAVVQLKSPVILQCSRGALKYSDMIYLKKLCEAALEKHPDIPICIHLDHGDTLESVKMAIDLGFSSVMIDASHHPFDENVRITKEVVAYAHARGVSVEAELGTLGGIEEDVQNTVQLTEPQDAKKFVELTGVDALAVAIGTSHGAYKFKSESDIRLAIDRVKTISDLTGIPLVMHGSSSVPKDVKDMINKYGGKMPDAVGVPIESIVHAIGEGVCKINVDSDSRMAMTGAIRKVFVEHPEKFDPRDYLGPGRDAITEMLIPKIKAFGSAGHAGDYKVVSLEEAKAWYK
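Giardia FBPA (40 nM reagent) was preincubated 10 min at RT with compound (up to 57.5 uM final), then substrate plus GAPDH/TPI/NAD/arsenate coupling system with diaphorase/resazurin was added; resorufin fluorescence (525/598 nm) was read after 20 min.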
Cruzain Triton: blocks cruzain activity in presence of Triton detergent; P25779; Potency, µM, for inactives: max response, negative = inhibition, hits mostly inhibitors; hit rate 0.43% among 200,000; AID 1478; purified cruzain, Z-FR-AMC fluorescence, 0.01% Triton;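 note: plate controls were neutral wells for no effect and buffer without enzyme for full effect; nearly all actives have a fitted effect of over 40% in size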
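Cruzain (1.5 nM) preincubated 15 min at RT with compound in 100 mM sodium acetate pH 5.5, 5 mM DTT, 0.01% Triton X-100. Reaction started with 2 uM Z-FR-AMC; AMC fluorescence (ex 360/em 450 nm) change over 60 s gave rate.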
Giardia growth: Giardia lamblia growth inhibition. shares compounds with Giardia FBPA inh-1. Giardia lamblia trophozoite growth inhibition. Potency, µM (highest dose often 57.5 µM), inactives show top-dose activity change, negative = inhibition, actives largely listed as inhibitors. hit rate 5% among 1,500. AID 2785;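 note: trophozoites exposed to compound for 48 h at 37 °C; nearly all actives have a fitted effect of over 70% in size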
Mammal cell tox: counter-screen for Giardia aldolase inhibitors: mammalian cell toxicity. Potency, µM (highest dose often 57.5 µM), for inactives: at the highest dose viability change, negative = toxicity, hits mostly inhibitors. hit rate 4% among 1,500. AID 2786. mammalian cell viability counter-screen, qHTS. shares compounds with Giardia FBPA inh-1;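 note: Chinese hamster ovary cells used as mammalian cytotoxicity surrogate; viability measured as cellular ATP by luminescence; compound exposure lasted 48 h before reading; nearly all actives have a fitted effect of over 60% in size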
Giardia FBPA inh-2: confirmation of Giardia fructose-bisphosphate aldolase inhibitors | purified Giardia aldolase enzyme activity, qHTS | AID 2787 | Potency, µM (top dose mostly 57.5 µM), without a hit: top-dose activity change, negative = inhibition, usual class: inhibitors | hit rate 5% among 1,500 | shares compounds with Giardia FBPA inh-1; note: nearly all actives have a fitted effect of over 45% in size
Rabbit FBPA inh: selectivity test for Giardia aldolase inhibitors: rabbit aldolase; shares compounds with Giardia FBPA inh-1; Rabbit muscle FBPA enzyme inhibition, selectivity counter-screen; Potency, µM (highest dose often 57.5 µM), for inactives: at the top dose activity, negative = inhibition, hits mostly inhibitors; hit rate 4% among 1,500; AID 2794; note: nearly all actives have a fitted effect of over 60% in size
GAPDH counter: GAPDH inhibition flagged for Giardia aldolase hits; Potency, µM (titrated, usually from 57.5 µM), for the others: at the top dose activity change, negative = inhibition, hits mostly inhibitors; AID 2795; GAPDH coupling enzyme counterscreen, biochemical, qHTS; shares compounds with Giardia FBPA inh-1; hit rate 6% among 1,500; note: nearly all actives have a fitted effect of over 55% in size
Active calls of the source: *; ? = inconclusive; nt = not tested or not shown; [ ] = dose if it differs, or a comment. Calls come from the whole dose curve; as a rule, active = well fitted curve in the direction sought with a large enough effect; inconclusive = small, poorly fitted or top-dose-only effect, or another doubt; inactive = no such curve, though single readings can be large; an effect the other way counts as inactive or inconclusive. Unless noted, % is set by controls: 0 for no effect and ±100 for the full control effect; potency is the fitted concentration of half-maximal effect.

SMILES	Cruzain inh noDet	Giardia FBPA inh-1	Cruzain Triton	Giardia growth	Mammal cell tox	Giardia FBPA inh-2	Rabbit FBPA inh	GAPDH counter
O=C(N/N=C/c1ccccn1)c1cc(C2CC2)[nH]n1	nt	17.7µM*	nt	?	-6.5%	-3.1%	-2.0%	5.3%
CC(=O)N1c2ccc(S(=O)(=O)NCCC(=O)Nc3ccc(Br)c(C)c3)cc2CC1C (stereo not drawn)	-11.9%	nt	-3.7%	nt	nt	nt	nt	nt
CCc1nc(C)ccc1OCC(=O)NCCCN(C)C	7.4%	12.6µM*	2.1%	12.6%[10.4 µM]	-0.8%	-1.5%	6.4%	-14.9%
CCOC(=O)c1c(NC(=O)CN(C)C2CCN(C)CC2)sc(C(=O)Nc2ccccc2)c1C	nt	19.9µM*	nt	?	-13.5%	2.1%	5.2%	6.9%
CC(/C=C1\SC(=S)N(CCC(=O)Nc2ccc(O)cc2)C1=O)=C\c1ccccc1	nt	-1.3%	nt	nt	nt	nt	nt	nt
COc1ccc(-c2cc(C(=O)NCCc3ccc(OC)c(OC)c3)c3ccccc3n2)cc1	?	nt	-4.9%	nt	nt	nt	nt	nt
COC(=O)c1ccc(C(=O)OC)nc1	0.9%	0.6%	3.3%	nt	nt	nt	nt	nt
Cc1ccc(CN2C(=O)C3(SCC(=O)N3c3ccc(C)c(C)c3)c3ccccc32)cc1 (stereo not drawn)	?	nt	-9.3%	nt	nt	nt	nt	nt
O=C(Cc1nc2ccccc2[nH]1)N/N=C/c1ccccc1	6.6%	1.0%	-3.9%	nt	nt	nt	nt	nt
Cc1cccnc1NC(=O)NC(=O)c1ccc(C(C)(C)C)s1	nt	2.6%	nt	nt	nt	nt	nt	nt
CCOC(=O)c1cc(-c2ccccc2)sc1NC(=O)C(C)(C)C	-3.8%	1.9%	0.5%	nt	nt	nt	nt	nt
Cc1nnc(NC(=O)c2ccc(S(=O)(=O)N3CCc4ccccc4C3)cc2)o1	nt	17.7µM*	nt	?	0.8%	-6.6%	7.4%	5.7%
Cc1cccc(C)c1NC(=O)c1nc(S(C)(=O)=O)ncc1N(Cc1ccc(C(C)(C)C)cc1)Cc1ccco1	-20.6%	nt	-2.1%	nt	nt	nt	nt	nt
CC(C)(C)C(=O)Cn1c(=O)n(CCCCCC(=O)NCc2ccccc2Cl)c(=O)c2sccc21	10.5%	nt	-11.4%	nt	nt	nt	nt	nt
CCN1C(=NCC(C)C)N[C@@H](c2cccc(C(F)(F)F)c2)C(C(=O)OC)=C1C	nt	22.6%	nt	nt	nt	nt	nt	nt
N/C(=N\NS(=O)(=O)c1ccccc1C(F)(F)F)c1ccccn1	nt	17.7µM*	nt	5.8%[10.4 µM]	6.7%	13.3%	11.3%	7.0%
c1ccc2[nH]c(SN3CCOCC3)nc2c1	-5.5%	3.55µM*	3.7%	?	-3.8%	3.4%	-21.2%	?
Cc1ccc(C(=O)N/N=C\c2ccccn2)cn1	nt	7.92µM*	nt	-10.5%[38.3 µM]	-7.8%	5.8%	4.1%	-8.1%
S=c1[nH]nc(-c2ccccn2)n1/N=C/c1ccco1	nt	19.9µM*	nt	7.0%[10.4 µM]	14.6%	3.8%	16.2%	4.7%
O=C(CSc1nc(-c2ccccc2)[nH]c1-c1ccccc1)Nc1ccc2c(c1)OCO2	10.4%	nt	-4.8%	nt	nt	nt	nt	nt
Cc1c(Cl)cccc1-n1ncc(C(=O)NC2CCCC2)c1C1CCN(C(=O)OC(C)(C)C)CC1	-13.4%	nt	-1.2%	nt	nt	nt	nt	nt
COc1cc(Cl)c(S(=O)(=O)NCCc2c(C)[nH]c3c(C)cccc23)cc1Cl	-4.6%	nt	-16.2%	nt	nt	nt	nt	nt
c1ccc2[nH]c(CN3CCOCC3)nc2c1	-0.2%	-5.7%	-0.6%	nt	nt	nt	nt	nt
NS(=O)(=O)c1ccc(NC(=S)NC(=O)c2ccc(Br)o2)cc1	nt	17.7µM*	nt	7.0%[10.4 µM]	-0.1%	-3.3%	6.3%	6.2%
COc1ccc(C2=Nn3c(nnc3-c3ccccc3)SC2)cc1OC	-2.3%	3.0%	7.0%	nt	nt	nt	nt	nt
Clc1cc(Br)ccc1OCCN1CCOCC1	0.9%	-24.1%	-1.8%	nt	nt	nt	nt	nt
Cc1ccc(CNC(=O)CCc2nc3cccnc3n2Cc2ccccc2)cc1	0.8%	nt	-2.6%	nt	nt	nt	nt	nt
